An excerpt weighted towards active compounds, which were near 11% of everything screened.
AMA1 RON2 block – qHTS for Inhibitors of AMA1-RON; Towards Development of Antimalarial Drug Lead: Primary Screen; Potency, µM (titrated, usually from 58.2 µM), most hits filed as inhibitors; 360,000 tested, 0.2% active; Plasmodium falciparum AMA1 (3D7) - RON2 peptide interaction; AlphaScreen AMA1-biotinylated RON2 peptide binding; also: nearly all actives have a fitted effect of over 45% in size
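AMA1 (3D7) with his tag at 25 nM final met compounds first, then biotinylated RON2 peptide at 25 nM; detection used donor plus acceptor beads, 10 µg/mL apiece, read by AlphaScreen after 30 min at room temperature.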
Pf growth 96h – Primary qHTS for delayed death inhibitors of the malarial parasite plastid, 96 hour incubation. P. falciparum luciferase reporter growth, 96 h. Potency, µM (highest dose often 28.7 µM), usual class: inhibitors. 320,000 tested, 6.9% active
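Two parasite generations (96 h, 37 C, 5% CO2) of compound exposure in infected erythrocytes (0.05% parasitemia, 2% hematocrit). Luciferase-reporter P. falciparum; decreased luminescence indicates inhibited growth, aimed at apicoplast-acting delayed death.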
HCV inhibitor – qHTS Assay for Inhibitors of Hepatitis C Virus (HCV); Huh7.5.1 HCVcc-Cre infection, luciferase reporter, 44 h; Potency, µM (titrated, usually from 41.8 µM), most hits filed as inhibitors; 340,000 tested, 3.4% active
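Cells (1,000/well) were plated 4 h before compound, then infected with HCVcc-Cre virus (~0.5 moi). After 44 h further culture, infection was read as luciferase luminescence following a 15 min substrate incubation at room temperature.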
Pf growth 48h – Primary qHTS for delayed death inhibitors of the malarial parasite plastid, 48 hour incubation. P. falciparum luciferase growth in erythrocytes, 48 h. Potency, µM (top dose mostly 28.7 µM), actives largely listed as inhibitors. 310,000 tested, 5.9% active. AID 504832, 2011
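Erythrocytes infected with P. falciparum carrying an integrated firefly luciferase reporter (2% hematocrit, 0.1% parasitemia final) were exposed to compounds in RPMI 1640 with 0.5% Albumax at 37 C, 5% CO2. Growth inhibition was scored as reduced luminescence.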
Of the large screens only hits and unclear results are named; the others gave an inactive call; ! = not active in a repeat. Calls follow the shape of the dose curve; as a rule, active = well fitted curve in the direction sought with a large enough effect; inconclusive = small, poorly fitted or top-dose-only effect, or another doubt; inactive = no such curve, though single readings can be large; an effect the other way counts as inactive or inconclusive.

COc1ccc(C(CNC(=O)COc2ccc(Cl)c(C)c2)N2CCCCC2)cc1 (stereo not given)	HCV inhibitor inconclusive, Pf growth 48h inconclusive
CN1C(=O)C(c2nnc(Nc3cccc4ccccc34)s2)C2CC1(C)Oc1ccccc12 (stereo not given)	Pf growth 96h 4.65µM, HCV inhibitor inconclusive, Pf growth 48h inconclusive
Oc1cc(Nc2ccc(N3CCCCC3)cc2)cc2cccnc12	Pf growth 96h 0.093µM, Pf growth 48h 0.1µM (no result: AMA1 RON2 block, HCV inhibitor)
O=C(NC1CCCCCC1)c1c(O)nc2sccn2c1=O	Pf growth 96h 4.65µM, Pf growth 48h 6.57µM
O=C(NNc1ccc(C2CCCCC2)cc1)C(O)(c1ccccc1)c1cccs1 (stereo not given)	HCV inhibitor inconclusive, Pf growth 48h inconclusive
COc1ccc(-c2csc(Nc3cc(C)ccn3)n2)cc1OC	HCV inhibitor 10µM
Cc1cccn2c(=O)c(/C=C(\C#N)C(=O)NCc3ccccc3)c(N3CCC(C(N)=O)CC3)nc12	none
C#Cc1ccc(NC(=O)C2(C)CCN2C(=O)Cc2ccc(C(C)C)cc2)cc1 (stereo not given)	none (no result: Pf growth 96h, HCV inhibitor, Pf growth 48h)
O=c1cc(-c2ccccc2)oc2cc(O)c(O)c(O)c12	none (no result: Pf growth 96h, Pf growth 48h)
Cc1cc(/C=C2/NC(=O)NC2=O)c(C)n1C	Pf growth 96h 4.7µM
CCOc1ccc(C(=O)CCC(=O)N2CCN(S(=O)(=O)c3cccc(F)c3)CC2)cc1	Pf growth 96h inconclusive, HCV inhibitor inconclusive, Pf growth 48h inconclusive
CC(C)Cc1nc(N2CCNCC2)c(C#N)c2c1CCC2	HCV inhibitor 3.16µM, Pf growth 48h inconclusive
Cc1ccc(S(=O)(=O)N2CCC(=O)N(C(COCc3cccc(C)c3)C(C)C)CC2)cc1 (stereo not given)	Pf growth 96h 13µM, HCV inhibitor inconclusive, Pf growth 48h 10µM
COCCNC(=O)C1CCCN(C(=O)c2cc(-c3ccccc3)cs2)CC1 (stereo not given)	none (no result: Pf growth 96h, HCV inhibitor, Pf growth 48h)
Cc1ccc(S(=O)(=O)N2CCC(=O)N(C(COCc3cccc(Cl)c3)C(C)C)CC2)cc1 (stereo not given)	Pf growth 96h 10µM, Pf growth 48h 15µM
CCCCNC(=O)CSc1nc2ccc(Nc3nc(N4CCOCC4)nc(N4CCOCC4)n3)cc2s1	Pf growth 96h 8.3µM, HCV inhibitor inconclusive, Pf growth 48h inconclusive
Cc1onc(-c2ccccc2)c1C(=O)Nc1ccc(Br)cc1Cl	Pf growth 48h 15µM
Cc1cc(C(=O)CSc2nnc(NCc3ccccc3)s2)c(C)n1C	HCV inhibitor inconclusive, Pf growth 48h inconclusive
CC(C)(O)[C@@H]1CC[C@@](C)(C2CC[C@]3(C)C2[C@H](O)CC2[C@@]4(C)CC[C@H](O)C(C)(C)C4[C@@H](O[C@H]4O[C@@H](CO)[C@H](O)[C@@H](O)[C@@H]4O[C@@H]4O[C@H](CO)[C@@H](O)[C@H](O)[C@H]4O)C[C@]23C)O1 (stereo in doubt)	none (no result: Pf growth 96h, Pf growth 48h)
CCOC(=O)c1sc(N/N=C/c2cc(Br)c(O)c(OC)c2)nc1C	Pf growth 48h 13.1µM
COc1cc(C(=O)OCC(=O)NC2CCCCC2)cc(OC)c1OC	none (no result: Pf growth 96h, Pf growth 48h)
CCO[C@H]1OC(C(=O)NCc2nc3ccccc3[nH]2)=C[C@@H](c2ccccc2)[C@@H]1CCCO	none
CCOCCCn1c(=NC(=O)c2cccs2)c(C#N)cc2c(=O)n3cccc(C)c3nc21	HCV inhibitor inconclusive, Pf growth 48h 1.9µM
CC(C)(C)c1ccc(NC(=O)COC(=O)c2ccc(NS(=O)(=O)c3ccc(F)c(F)c3)cc2)cc1	none
CCN(CC)C(=O)C1=C(C)N(Cc2ccc(F)cc2)C(=O)C(CC(=O)NCCCN(C)C)C1 (stereo not given)	none (no result: Pf growth 96h, HCV inhibitor, Pf growth 48h)
O=C(NC1CCCCC1)c1c(O)nc2sccn2c1=O	Pf growth 96h 10.4µM, Pf growth 48h 10.4µM
Oc1ccc(O)c(-c2cnns2)c1	Pf growth 96h inconclusive, HCV inhibitor inconclusive, Pf growth 48h inconclusive
CS(=O)(=O)c1ccc2nc(NC(=O)c3ccc(Cl)cc3)sc2c1	Pf growth 96h inconclusive
NC(=O)c1ccc[n+](Cc2ccccc2)c1	none
COc1ccc(C(=O)N2CCN(CC(=O)N3CCOCC3)CC2)cc1	Pf growth 96h 4.7µM!
Cc1c(OCC(=O)NCC(O)c2ccccc2)ccc2c3c(c(=O)oc12)CCC3 (stereo not given)	Pf growth 96h 12µM, HCV inhibitor inconclusive
C=C1C=C(C(F)F)n2ncc(C(=O)Nc3ccc(C(C)CC)cc3)c2N1 (stereo not given)	Pf growth 48h inconclusive (no result: AMA1 RON2 block, HCV inhibitor)
Brc1ccc(-n2cc(-c3ccccc3)c3c(NN4CCOCC4)ncnc32)cc1	Pf growth 96h inconclusive, HCV inhibitor inconclusive
COCCCNC(=S)N1CCN(C(c2ccccc2)c2ccccc2)CC1	Pf growth 48h 13µM (no result: HCV inhibitor)
Cc1onc(-c2ccccc2Cl)c1C(=O)Nc1ccc(CN2CCCC2)cc1	HCV inhibitor inconclusive, Pf growth 48h inconclusive (no result: Pf growth 96h)
CN1[C@H]2CC(OC(=O)[C@H](CO)c3ccccc3)C[C@H]1[C@H]1O[C@H]12 (stereo not given in full)	none (no result: AMA1 RON2 block, HCV inhibitor)
CCn1c(CCNC(=O)c2cccs2)nnc1SCC(=O)Nc1nc(-c2ccccc2)cs1	Pf growth 96h inconclusive, Pf growth 48h 12µM
COc1cccc(NC(=O)COC(=O)/C=C/c2c(C)nn(-c3ccccc3)c2C)c1	HCV inhibitor inconclusive
CC(=O)N1CCc2c(sc(NC(=O)C3CCN(S(=O)(=O)c4cccs4)CC3)c2C(N)=O)C1	Pf growth 96h inconclusive, Pf growth 48h 12µM
COc1cc(NC(=O)CN2C(=O)c3ccccc3Sc3ccc(C(=O)N4CCOCC4)cc32)cc(OC)c1OC	Pf growth 96h inconclusive, Pf growth 48h 6.6µM
CS(=O)(=O)N1CCN(c2ccc(C(=O)NC34CC5CC(CC(C5)C3)C4)cc2[N+](=O)[O-])CC1	Pf growth 96h inconclusive, Pf growth 48h inconclusive
CN(C)C(=O)CSc1nnc(-c2cccnc2)n1-c1ccccc1	Pf growth 96h inconclusive (no result: Pf growth 48h)
COc1ccc(C(=O)/C=C/C(=O)N(Cc2ccc3c(c2)OCO3)C(C(=O)NC2CCCCC2)c2ccncc2)c(O)c1 (stereo not given)	HCV inhibitor inconclusive, Pf growth 48h 5.2µM
Cc1c(C(=O)N/N=C/c2ccccc2)[nH]c2ccc(Cl)cc12	Pf growth 96h inconclusive, HCV inhibitor inconclusive
CCN(CC(=O)NCc1cccs1)C(=O)CCOc1ccccc1	none (no result: Pf growth 96h, Pf growth 48h)
Cc1onc(-c2ccccc2)c1C(=O)Nc1ccccc1NC(=O)c1c(-c2ccccc2)noc1C	Pf growth 96h inconclusive, Pf growth 48h inconclusive
CCOc1cc(S(=O)(=O)N2CCC(Cc3ccccc3)CC2)c(OCC)cc1-n1cnnn1	Pf growth 96h inconclusive, HCV inhibitor inconclusive, Pf growth 48h 13µM
CCOc1cc(/C=C/c2ccc3cccc([N+](=O)[O-])c3n2)cc(Cl)c1O	Pf growth 96h inconclusive, HCV inhibitor inconclusive, Pf growth 48h 9.28µM
CNS(=O)(=O)c1ccc2c3c(cccc13)C(=O)N2	none
CCOC(=O)NC(=O)/C(C#N)=C(/C)N(C)C	Pf growth 48h inconclusive
O=C(C[n+]1ccc2ccccc2c1)c1ccc2ccc3ccccc3c2c1	none (no result: Pf growth 96h, HCV inhibitor, Pf growth 48h)
COc1ccc(OC)c(NC(=O)c2cc(-c3ccc(C)cc3O)n[nH]2)c1	Pf growth 48h 10µM (no result: Pf growth 96h)
O=C(COc1cc2oc(=O)c3c(c2cc1Cl)CCC3)NCC(O)c1ccccc1 (stereo not given)	Pf growth 96h 13µM, HCV inhibitor inconclusive

Compound activity: PubChem BioAssay, National Center for Advancing Translational Sciences (NCATS)
